Reference: PubChem BioAssay AID449762 (Southern Research Specialized Biocontainment Screening …, 2010)
The whole screen tested about 330,000 compounds, of which about 1,900 (0.58%) were called active. Another 4% or so got no clear call; they are omitted. These entries were drawn from the full list. Measured potencies and affinities stand elsewhere. A number with no mark means an inactive call. No stated cut-off is given here; in the data, inconclusive means inhibition above about 70% without an active follow-up result; inactive means below that.

Assay: M. tuberculosis growth inhibition, HTS (AID 449762);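 further: bacterial growth assessed after seven days of incubation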
Settings: M. tuberculosis H37Rv growth inhibition, 7H9 media; at 25 µM; stronger effect = higher value

Going from `CSc1ccccc1OCc1cc(C(=O)N2CCSCC2)no1` to `COCC1CCN(C(=O)c2cc(COc3ccccc3SC)on2)C1` (stereo not drawn), the inhibition falls from 4.18% to -1.2%.

Compared with `CCOC(=O)[C@@]12C(=O)C(=O)N[C@]1(c1ccccc1)C1OCCCC12` (stereo partly drawn), `CCOC(=O)C(=O)N1CCC(Cc2ccccc2)CC1` is lower in inhibition: 1.95% for the first, 1.59% for the second.

Going from `COc1ccc(Cn2c(-c3ccc(C)cc3)nc3c(c(=O)c4ccccc4n3C)c2=O)cc1` to `Cn1c2ccccc2c(=O)c2c(=O)n(Cc3ccco3)c(-c3ccc(F)cc3)nc21`, the inhibition rises from -5.96% to 0.8%.

Compared with `Cc1noc(C)c1CSCC(=O)Nc1cccc(C(F)(F)F)c1`, `O=C(Nc1cccc(C(F)(F)F)c1)C(Sc1cccc[n+]1[O-])c1ccccc1` (stereo not drawn) is higher in inhibition: -7.37% for the first, 0.11% for the second.

Going from `CCCCCCc1cc2cc(C(=O)NC)c(=N)oc2cc1O` to `CCCCCCc1cc2cc(C(=O)Nc3ccccc3)c(=O)oc2cc1O`, the inhibition falls from 2.6% to -5.44%.

First: CCc1ccc(CNn2cnnc2SCC(=O)NC(C)(C)C)cc1
Second: CN(Cc1ccccc1)CC(O)COc1ccc(CNCc2nccn2C)cc1 (stereo not drawn)
The inhibition of the first is higher: -7.47% for the first, -8.78% for the second.

First: CC1CN(CC(=O)Nc2ccc([N+](=O)[O-])cc2Br)CC(C)O1 (stereo not drawn)
Second: CS(=O)(=O)N(CC(=O)Nc1ccc(Br)cc1F)C1CCCCC1
The inhibition of the first is higher: 0.73% for the first, -1.79% for the second.

Compared with `CCC/C(=N/NC(=O)c1ccccc1Cl)c1ccccc1`, `NC(N)=NNC(=O)c1ccccc1Cl` is lower in inhibition: 8.2% for the first, -5.25% for the second.

Compared with `NC(=O)CC(NC(=O)c1ccccc1)c1ccc(N2CCC(Cc3ccccc3)CC2)c([N+](=O)[O-])c1` (stereo not drawn), `O=C(/C=C/c1ccc([N+](=O)[O-])cc1)OCC(=O)N1c2ccccc2Sc2ccccc21` is lower in inhibition: 5.54% for the first, 3.32% for the second.

Going from `CC(C)OCCCn1c(-c2ccco2)nc2nc3ccccc3nc21` to `CCCCCn1c(-c2ccco2)nc2nc3ccccc3nc21`, the inhibition rises from 0.09% to 16.5%.

First: C/C(=N\OCC(=O)Nc1ccccc1C(C)(C)C)c1ccc2c(c1)OCCO2
Second: CCN(CC)C(=O)c1ccc(C(=O)c2c(C)cc(C)cc2C)cc1
The inhibition of the first is higher: 9.78% for the first, -0.54% for the second.

First: O=C(Cn1cnc2scc(-c3ccc(Br)cc3)c2c1=O)N1CCOCC1
Second: Cc1cccc(N2C(=O)C(Cl)=C(N3CCOCC3)C2=O)c1
The inhibition of the first is higher: 2.04% for the first, -0.44% for the second.

First: Clc1ccc(CNC23CN4CN(CN(C4)C2)C3)c(Cl)c1
Second: O=C(Nc1ccncc1)c1cc(S(=O)(=O)N2CCCC2)ccc1Cl
The inhibition of the first is lower: -14.8% for the first, 5.2% for the second.

Compared with `N#Cc1nc(-c2ccc(OCc3ccc(Cl)cc3)cc2)oc1NCCCn1ccnc1`, `N#Cc1nc(-c2ccc(OCc3ccccc3Cl)cc2)oc1NCCCn1ccnc1` is lower in inhibition: 0.8% for the first, 0.78% for the second.

Going from `COc1ccc(C2C(C(C)=O)=C(O)C(=O)N2c2cccnc2)c(OC)c1` (stereo not drawn) to `COc1ccc(NC(=O)c2ccc3c(=O)n(-c4ccc(OC)cc4OC)c(=S)[nH]c3c2)c(OC)c1`, the inhibition rises from -10.5% to 40%.

First: O=C1C(Cl)=C(N2CCOCC2)C(=O)N1c1cccc(C(F)(F)F)c1
Second: Cc1c(-n2cc(C(=O)O)c(=O)c3cc(F)c(N4CCCC4)c(F)c32)c(=O)n(-c2ccccc2)n1C
The inhibition of the first is higher: 8.59% for the first, 5.31% for the second.

First: CCOCC(=O)N1CCC(Cc2ccccc2)CC1
Second: CC(=O)c1cccc(CN2CCC(CO)(CCCc3ccccc3)CC2)c1
The inhibition of the first is higher: 12.3% for the first, -3.4% for the second.

First: Cc1oc(-c2ccccc2F)nc1CSCC(=O)NC1CCCC1
Second: O=C1C(C=NCCCN2CCCC2=O)=C(O)c2ccccc21
The inhibition of the first is lower: -11.2% for the first, -5.89% for the second.

Compared with `CC(C)(Oc1ccc(F)cc1)C(=O)OCC(=O)c1ccc(S(C)(=O)=O)cc1`, `CCCn1cc(S(=O)(=O)c2ccc(F)cc2)c(=O)c2cc(OCC)ccc21` is higher in inhibition: 3.45% for the first, 4.19% for the second.

Compared with `CCOC(=O)c1nn(-c2ccc(F)cc2)c2nc(Nc3ccccc3)cc(=O)n12`, `CCOC(=O)c1nn(-c2cccc(Cl)c2)c2nc(Nc3ccccc3)cc(=O)n12` is lower in inhibition: 38.7% for the first, -3.5% for the second.

First: O=C(Nc1ccccc1)C1CC(=O)n2ncnc2N1 (stereo not drawn)
Second: CN1OC(COC(=O)c2ccc(Cl)cc2)CC1c1ccccc1 (stereo not drawn)
The inhibition of the first is lower: -4.59% for the first, 19.7% for the second.

Going from `Cc1ccc(S(=O)(=O)N2[C@@H](c3ccc(Br)cc3)C(C(=O)O)=CC[C@H]2c2ccc(Cl)cc2)cc1` to `COc1ccc(-c2oc(NC(=O)c3ccc(C)cc3)c(C#N)c2-c2ccc(OC)cc2)cc1`, the inhibition falls from 9.55% to 5.32%.

First: COc1ccc2c(Cl)c(-c3nnc(SCC(=O)c4ccccc4)n3C)sc2c1
Second: COc1ccc2c(Cl)c(-c3nnc(SCC(N)=O)n3C)sc2c1
The inhibition of the first is higher: 5.59% for the first, -4.23% for the second.

Compared with `Cc1ccccc1-c1ncc(CN2CCC(CO)(CCCc3ccccc3)CC2)cn1`, `CN1OC(COC(=O)c2ccccc2)CC1c1ccccc1` (stereo not drawn) is higher in inhibition: 22.1% for the first, 66.5% for the second.

Going from `Cc1cc(C)c(NC(=O)c2cn3c4c(c(N5CCN(C)CC5)c(F)cc4c2=O)OCC3C)c(C)c1` (stereo not drawn) to `Cc1cc(C(=O)O)cc(S(=O)(=O)Nc2c(C)nn(C)c2C)c1C`, the inhibition falls from 9.2% to -1.21%.

Compared with `CCOc1cc(S(=O)(=O)N2CCN(S(=O)(=O)CC)CC2)c(OCC)cc1-n1cnnn1`, `COc1ccc(Cl)cc1NS(=O)(=O)c1cccc(C(=O)NC2CC2)c1` is higher in inhibition: 0.44% for the first, 1.57% for the second.

First: O=C(O)/C=C/C(=O)Nc1nccs1
Second: CC(=O)NCCC(=O)Nc1ccc(C(N)=O)cc1
The inhibition of the first is lower: -2.62% for the first, 3.35% for the second.

First: COc1ccc(-c2oc(NC(C)=O)c(C#N)c2-c2ccc(OC)cc2)cc1
Second: COc1cccc2cc(C(=O)OCc3ccccc3)c(=O)oc12
The inhibition of the first is lower: 3.57% for the first, 10.5% for the second.

Going from `CC(=O)Nc1ccc(S(=O)(=O)Oc2cccc(/C=N/N=C3/NC(=O)C(CC(=O)O)S3)c2)cc1` (stereo not drawn) to `O=C(Nc1ccc(Cl)cc1C(F)(F)F)C(Sc1cccc[n+]1[O-])c1ccccc1` (stereo not drawn), the inhibition rises from -3.02% to 16.4%.
